Screening data (PubChem)
This is a sample that favours compounds with a hit; in the whole collection about 1.8% have one here.
PKD1 kinase inh – blocks activity of human protein kinase D1; inhibition, % (test concentration not listed); Q15139; actives 0.056% (n = 200,000); PKD1 kinase fluorescence polarization assay
VLA-4 inh – inhibition in a human VLA-4 binding assay. inhibition, % (about 7 µM as worked out from the volumes in the protocol). P13612. actives 0.2% (n = 330,000). VLA-4 expressing cells, ligand binding flow cytometry. AID 2557
HDAC3 inhib – inhibitors of human histone deacetylase 3; O15379; recombinant HDAC3, fluorogenic peptide/trypsin coupled, fluorescence; inhibition, % at 8.3 µM; actives 0.15% (n = 320,000); AID 2718; in the data active means inhibition above about 26%, passing the limit was not always enough
Pemphigus Ab inh – blocks pemphigus antibody binding to human desmoglein-3; binding (percent of control), % at 10 µM; actives 0.48% (n = 310,000); DSG3-coupled beads, scFv-anti-DSG3-GFP binding, flow cytometry; stronger effect = lower value; AID 588358; P32926;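 active means binding more than 3 SD below its plate's average and above zero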;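 further: hits lower antibody fragment binding to DSG3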
LANA-H2A inh – blocks KSHV LANA binding to histone H2A/H2B | Q9QR71 | cell-free LANA-H2A/H2B peptide, fluorescence polarization | inhibition, % (no concentration beside the values) | actives 0.6% (n = 320,000) | AID 2629; in the data active means inhibition mostly above about 10%, no sharp cut-off; inactive means mostly below about 6.7%
GRK2 inh – inhibitors of human GRK2 displacing RNA aptamer; bead flow cytometry, FAM-aptamer displacement from GRK2; inhibition of aptamer binding, % at 10 µM; actives 0.59% (n = 330,000); AID 488847;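 active means inhibition of aptamer binding above 40%, roughly 3 SD of noise, on plates passing a quality check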;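 further: median bead fluorescence of bound FAM aptamer so fluorescent compounds give negative values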
GRK2 inh confirm – human GRK2 inhibition confirmation, cherry pick 1; AID 504451; bead-bound GRK2, FAM-aptamer displacement, flow cytometry; shares compounds with GRK2 inh; aptamer displacement, % at 10 µM; actives 4% (n = 2,000);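 active means aptamer displacement above 40%, near three times the noise of non-fluorescent compounds, on plates passing quality checks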;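 further: negative values mostly reflect intrinsic compound fluorescence rather than true enhancement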
FAM quench CP1 – aptamer fluorescence quenching in GRK2 counter-screen | fluorescence response (% of DMSO), % at 10 µM | 2,000 tested, under 10 active | shares compounds with GRK2 inh | AID 504580 | Carboxyfluorescein RNA aptamer on beads, flow cytometry quenching; stronger effect = lower value;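 active means compounds that quench the bead-bound fluorescent RNA probe, cutting fluorescence to under half of the solvent control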;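 further: counterscreen run without GRK2 so only probe quenching by compound is measured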
GRK2 CP2 – human GRK2 inhibition confirmation, cherry pick 2; shares compounds with GRK2 inh; bead-bound GRK2, FAM-aptamer displacement, flow cytometry; inhibition of aptamer binding, % at 10 µM; 360 tested, under 10 active;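 active means inhibition of aptamer binding above 40%, about triple the noise seen with nonglowing compounds, on plates passing quality control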;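 further: negative values mostly come from compounds that fluoresce themselves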
FAM quench SP – counter-screen for GRK2 binding hits: quenchers of fluorescent RNA aptamer. 360 tested, under 10 active. carboxyfluorescein RNA aptamer beads, flow cytometry quenching; stronger effect = lower value. AID 588494. shares compounds with GRK2 inh. fluorescence response vs DMSO, % at 10 µM;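 active means response vs DMSO under 50%, meaning signal dropped by over half, treated as fluorescence quencher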;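 further: labelled aptamer on streptavidin beads without GRK2 as a quench counter-screen; 100% = bead fluorescence of DMSO wells and lower means quenching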
* marks the source's active call; other numbers are inactive results; i = inactive; ? = inconclusive; . = no result shown. Unless noted, no stated cut-off is given here; in the data, active means inhibition above about 50%; inactive means the rest.

SMILES	PKD1 kinase inh	VLA-4 inh	HDAC3 inhib	Pemphigus Ab inh	LANA-H2A inh	GRK2 inh	GRK2 inh confirm	FAM quench CP1	others
CC1CC(=O)Nc2ccccc2N1C(=O)CSc1nnnn1C (stereo unspecified)	.	3.9	-7.0	99.6	-2.8	3.0	.	.
COc1ccc(S(=O)(=O)Nc2ccc(F)c(F)c2)cc1C(=O)N1CCOCC1	.	3.2	1.7	95.7	-7.1	2.0	.	.
CN(C)CCN(CC1CCCN(Cc2ccccc2F)C1)C(=O)c1ccc(F)cc1 (stereo unspecified)	.	2.7	5.5	93.7	1.3	0.0	.	.
COC(=O)c1[nH]c2c(c1C)C(=O)CCC2	4.4	21.9	-6.0	96.1	1.0	19.0	0.8	92.8
CN(C)c1nc(N(C)C)c2cnn(C)c2n1	.	.	.	98.6	.	.	.	.
O=C(CCC(=O)c1ccc(F)cc1)Nc1cccc(S(=O)(=O)Nc2cccc(Cl)c2)c1	-6.8	-19.7	5.3	104.5	-1.1	0.0	.	.
CN(c1ncc(C(F)(F)F)cc1Cl)N1C(=O)c2cccc([N+](=O)[O-])c2C1=O	-4.1	23.5	2.2	94.5	-7.2	57.0*	-0.2	101.9
COCOc1ccc(C=O)c(OCOC)c1	.	38.4	5.5	102.1	0.1	98.0*	-1.4	100.1
CCOc1cc(N2CCOCC2)c(OCC)cc1NC(=O)c1ccc(F)c(S(=O)(=O)N2CCOCC2)c1	.	.	.	99.2	.	.	2.1	94.6
COc1cccc(Nc2ccc(Nc3cccc(OC)c3)nn2)c1	-5.9	9.8	2.7	102.0	-1.8	0.0	.	.
Nc1nc(-c2ccco2)nn1C(=O)c1cccnc1	-9.1	39.0	18.4	.	3.8	1.0	.	.
Cc1oc(-c2cccc(Cl)c2)nc1CS(=O)(=O)CC(=O)NC1CCCC1	.	1.0	3.8	103.1	5.7	67.0*	-1.7	96.2
CCCC(=O)Nc1nnc(SCC)s1	-10.5	-2.5	4.2	93.8	-0.9	100.0*	.	.	GRK2 CP2=-16.3;FAM quench SP=102.0
c1ccc(CCc2ccncc2)cc1	.	29.9	6.8	111.9	-3.1	66.0*	2.2	95.2
COc1ccccc1NC(=O)NC1(C(=O)N2CCCCCC2)CCCCC1	-0.6	9.5	-2.2	112.0	-0.2	95.0*	-2.5	94.5
CN(CC(=O)Nc1cccc(F)c1)C(=O)c1ccc(N2C(=O)c3ccccc3C2=O)cc1	.	-5.6	0.8	93.6	-7.7	0.0	-5.1	103.8
CN(C)CCNc1c2c(nc3ccccc13)CCC2	.	-0.6	8.2	117.4	-2.2	0.0	.	.	GRK2 CP2=4.4;FAM quench SP=100.0
Cc1cccc(N2CC(C(=O)Nc3ccccc3N3CCOCC3)CC2=O)c1C (stereo unspecified)	.	0.0	4.2	90.6	2.4	32.0	1.2	100.4
N#Cc1ccc(/C=C/C(=O)c2ccccc2)cc1	.	10.7	11.5	93.0	1.4	51.0*	1.7	96.6
O=C(CCNC(=O)c1ccc(Cl)cc1)Nc1ncccc1O	.	15.9	-4.6	96.7	-15.5	77.0*	.	.	GRK2 CP2=-18.4;FAM quench SP=99.0
O=C(O)C1CC=CCC1C(=O)Nc1ccc2c(c1)OCCO2 (stereo unspecified)	-4.1	1.9	-1.4	99.7	-5.0	24.0	.	.	GRK2 CP2=12.2;FAM quench SP=99.0
CCCn1c(SC(C)C(=O)NCC2CCCO2)nc2sc3c(c2c1=O)CCC3 (stereo unspecified)	.	-0.3	-8.9	102.8	-24.6	1.0	.	.	GRK2 CP2=-7.8;FAM quench SP=98.0
Cc1ccc(CNS(=O)(=O)c2ccc([N+](=O)[O-])cc2)cc1	.	-4.8	2.3	110.3	-1.8	0.0	.	.
CCOc1cc(N2CCOCC2)c(OCC)cc1NC(=O)c1ccc(S(C)(=O)=O)cc1	2.2	11.4	-7.2	99.5	-3.4	90.0*	5.5	105.7
COc1ccc(C(=O)C2CCCN(S(=O)(=O)N(C)C)C2)c(C)c1 (stereo unspecified)	.	-8.3	4.7	98.4	-3.5	2.0	.	.
SMILES	PKD1 kinase inh	VLA-4 inh	HDAC3 inhib	Pemphigus Ab inh	LANA-H2A inh	GRK2 inh	GRK2 inh confirm	FAM quench CP1	others
Cc1nc2ccccc2c(=O)n1/N=C/c1ccncc1	0.3	-1.3	1.1	103.8	-2.2	83.0*	-2.9	102.3
CCOC(=O)C1=C(CS(=O)(=O)c2ccccc2)NC(=O)NC1c1ccc(OC)c(OC)c1 (stereo unspecified)	.	14.1	.	88.6	-1.6	40.0	1.1	101.1
O=C(COc1ccccc1)Nc1ccc2c(c1)C(=O)N(CC1CCCO1)C2=O (stereo unspecified)	2.1	-5.2	-2.6	110.2	-3.7	1.0	.	.
Cc1ccc(N(C)S(=O)(=O)c2cccc(C(=O)NCC(c3ccco3)N3CCCC3)c2)cc1 (stereo unspecified)	.	-13.6	0.9	95.2	-0.6	0.0	.	.
O=C(NC1CCCc2ccccc21)C1CCN(c2nnc(-n3cccc3)s2)CC1 (stereo unspecified)	-0.9	8.2	5.7	99.0	-2.7	0.0	-3.3	97.6
CCOC(=O)C(NC(C)=O)C(=O)Nc1ccc(C)cc1C (stereo unspecified)	-7.0	5.2	0.6	85.8	-0.3	50.0*	-0.8	102.4
CN(Cc1ccccc1)C(=O)CCS(=O)(=O)c1ccc2c(c1)NC(=O)CS2	.	0.6	3.3	88.6	0.6	5.0	.	.	GRK2 CP2=5.3;FAM quench SP=100.0
COC(=O)C1CC(=O)N(c2ccc(C)cc2)C1 (stereo unspecified)	-14.5	-5.7	0.1	87.1	4.6	94.0*	1.4	98.0
COc1cc(C(C)=O)ccc1OCC(=O)Nc1ccccc1N1CCCC1	.	5.4	2.2	114.8	0.1	87.0*	.	.	GRK2 CP2=-23.2;FAM quench SP=101.0
O=C(NNS(=O)(=O)c1ccc([N+](=O)[O-])cc1)C(=O)Nc1cccc(C(=O)O)c1	.	3.5	5.2	94.3	-0.7	69.0*	4.7	102.2
CCCCCC/C=C/c1ccc([C@H]2[C@H]3C=CC[C@@H](C)[C@@H]3C(=O)N2Cc2ccccc2)c(F)c1	.	4.2	-0.6	98.5	-0.8	1.0	3.4	93.8
O=C(Cn1c(C(F)(F)F)nc2ccccc21)OCC(=O)c1c[nH]c2ccccc12	-8.6	-132.4	6.5	115.0	-2.4	80.0*	.	.	GRK2 CP2=-43.0;FAM quench SP=102.0
CCCCOc1ccc(C(=O)OCC(=O)Nc2cc(C)c(C)cc2[N+](=O)[O-])cc1	-5.2	2.4	?	104.6	-0.6	1.0	.	.
CCOc1ccccc1C1c2[nH]c3ccccc3c2C[C@H]2C(=O)N(C3CCN(Cc4ccccc4)CC3)CC(=O)N12 (stereo partly specified)	.	4.4	-2.2	97.0	-0.3	0.0	-12.6	101.0
COc1cccc(-c2nc(N3CCCC3)c3ccccc3n2)c1O	.	-15.5	-0.9	100.5	0.5	0.0	.	.
Fc1cccc(Nc2c3c(nc4ccccc24)CCC3)c1	.	10.3	-0.3	100.2	-3.5	0.0	.	.	GRK2 CP2=0.7;FAM quench SP=100.0
